Reference: PubChem BioAssay
Active and inactive are the calls of the source.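 How the source made its calls, unless noted: active means visually confirmed hit in the image check and inhibition above 20%; inconclusive means visually confirmed hit but inhibition not above 20%; inactive means no visual hit in the image check.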

What was measured:
[1] = inhibitors of TNFa-induced NFkB p65 translocation, primary screen, imaging, HUVEC, MLSMR starter and 10KST1 sets (AID 438;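 active means inhibition above 20% together with a positive visual image hit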;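 further: compound added about 3h40 before a 20 min TNFalpha stimulation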;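 on inhibition: signal is the nuclear over cytoplasmic p65 intensity ratio per well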); settings: HUVEC TNFa-induced p65 nuclear translocation; cell count: measured here: nuclei count (cytotoxicity indicator), at 2.08 µM; inhibition: at 2 µM, stronger effect = higher value, 0% TNFa-plus-vehicle, 100% no-TNFa wells
[2] = inhibitors of mutant huntingtin aggregation, primary screen, imaging, exon1htt(103Q)mCFP cells, high-content imaging (AID 483;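 active means visual image review flags a hit and inhibition of aggregation exceeds 20%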;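 further: compound exposure lasted 3 days before fixation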;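 on nuclei count: percent of the per-plate median nuclei count of sample wells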); settings: exon1htt(103Q)mCFP cell line, aggregate imaging, at 2 µM; inhibition of aggregation: stronger effect = higher value; nuclei count: measured here: cell count, toxicity
[3] = inhibitors of E-selectin induction by TNFa, primary screen, imaging, HUVEC, immunofluorescence, MLSMR starter and 10KST1 sets (AID 487); settings: HUVEC TNFalpha-induced E-selectin immunofluorescence imaging, at 2 µM; inhibition: stronger effect = higher value; nuclei count: measured here: cell number, toxicity;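 on inhibition: signal is fraction of cell area covered by stained E-selectin grains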;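 on nuclei count: 100% = median nuclei count of all wells on the same plate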
[4] = target: Voltage-gated potassium channel subunit beta-2 (Rattus norvegicus) (UniProt P62483); assay: KvBeta enzyme negative modulators, primary screen, biochemical, NADPH fluorescence (AID 622;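 active means fluorescence slope higher than the sample average by over 3 SD, cut at about -0.22 in these data, passing the limit was not always enough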;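 further: slope of raw intensity against log time taken from 70 to 1610 s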); settings: recombinant KvBeta, 4-cyanobenzaldehyde reduction, at 10 µM, stronger effect = higher value
Chain of Voltage-gated potassium channel subunit beta-2 (Rattus norvegicus) (P62483 whole entry, looked up): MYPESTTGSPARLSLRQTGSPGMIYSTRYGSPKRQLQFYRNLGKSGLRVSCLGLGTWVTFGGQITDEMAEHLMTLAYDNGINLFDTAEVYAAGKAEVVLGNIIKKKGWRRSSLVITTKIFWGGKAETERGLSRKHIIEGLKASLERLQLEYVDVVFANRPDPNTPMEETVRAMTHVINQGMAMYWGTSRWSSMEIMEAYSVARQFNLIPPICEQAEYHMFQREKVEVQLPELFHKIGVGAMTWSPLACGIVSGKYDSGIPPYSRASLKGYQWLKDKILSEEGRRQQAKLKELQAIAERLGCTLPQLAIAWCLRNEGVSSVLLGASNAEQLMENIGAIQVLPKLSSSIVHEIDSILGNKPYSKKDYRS

[5] = target: Voltage-gated potassium channel subunit beta-2 (Rattus norvegicus) (UniProt P62483); assay: KvBeta positive modulators, primary screen, biochemical, NADPH fluorescence (AID 623;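 active means NADPH fluorescence slope more negative than the mean of all samples by about 3 SD, 99.7% confidence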;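 further: fluorescence intensity change per second fitted from 20 to 320 s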); settings: Recombinant KvBeta, NADPH fluorescence decrease slope, 10 min; at 10 µM; stronger effect = lower value
[6] = target: Alpha-2C adrenergic receptor (Homo sapiens) (UniProt P18825); assay: modulators of alpha2C/GIRK thallium flux, primary screen, cell-based, HEK293 alpha2C/GIRK1/2 (AID 624;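 active means fluorescence slope after compound addition differing from the mean of all screened samples at 99.7% confidence, in either direction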;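 further: slope of fluorescence ratio to pre-addition baseline per second over 15 to 24 s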); settings: thallium flux BTC fluorescence, at 10 µM, actives lie on both sides
Chain of Alpha-2C adrenergic receptor (Homo sapiens) (P18825 whole entry, looked up): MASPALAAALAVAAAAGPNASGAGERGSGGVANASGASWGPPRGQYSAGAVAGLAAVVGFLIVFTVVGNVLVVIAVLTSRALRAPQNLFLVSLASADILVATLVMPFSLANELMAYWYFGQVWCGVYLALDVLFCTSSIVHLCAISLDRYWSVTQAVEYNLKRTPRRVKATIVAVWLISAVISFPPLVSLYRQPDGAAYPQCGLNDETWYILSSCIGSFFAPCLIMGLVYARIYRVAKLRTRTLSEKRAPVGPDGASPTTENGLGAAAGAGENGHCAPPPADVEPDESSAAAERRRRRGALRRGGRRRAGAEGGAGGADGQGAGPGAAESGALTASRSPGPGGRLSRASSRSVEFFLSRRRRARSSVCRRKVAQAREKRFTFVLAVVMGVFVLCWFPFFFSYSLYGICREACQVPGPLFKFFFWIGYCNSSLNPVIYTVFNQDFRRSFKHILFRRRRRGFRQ

[7] = inhibitors of Sendai virus-induced IRF3 signaling, primary screen, TLR/RLR signaling modifier project, cell-based, Sendai virus stimulus, luciferase, 10K MLSCN set (AID 602276;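 active means inhibition at or above 50% at 10 µM; inactive means inhibition below 50%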;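 further: firefly luciferase from ISG56 promoter only with Renilla not read in this screen; 0% = Sendai virus plus DMSO and 100% = medium plus DMSO without virus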); settings: HEK293 RL24 IRF3 luciferase reporter, at 10 µM, stronger effect = higher value
[8] = inhibitors of poly I:C-induced TLR3 signaling, primary screen, cell-based, poly I:C stimulus, luciferase, 10K MLSCN set (AID 602277;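 active means inhibition of the reporter signal at or above 50%; inactive means inhibition below 50%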); settings: HEK293-TLR3 RL24 IRF3 luciferase reporter, at 10 µM, stronger effect = higher value

| Structure (SMILES) | cell count [1] | inhibition [1] | inhibition of aggregation [2] | nuclei count [2] | inhibition [3] | nuclei count [3] | fluorescence slope [4] | NADPH fluorescence slope [5] | slope [6] | inhibition [7] | inhibition [8] |
| --- | --- | --- | --- | --- | --- | --- | --- | --- | --- | --- | --- |
| Cc1ccc(-n2c3c(cc(C(=O)NC4CCSC4=O)c2=O)C(=O)CC(C)(C)C3)cc1 (stereo not drawn) | 294 | 7.2% (inactive) | 7% (inactive) | 100% | -48.3% (inactive) | 97.9% | -0.458 (inactive) | -8.6e-06 (inactive) | 0.00353 (inactive) | -0.246% (inactive) | 38.6% (inactive) |
| O=C(CNCC1CCCO1)Nc1ccccc1-n1cccc1 (stereo not drawn) | 671 | -11.4% (inactive) | 1.7% (inactive) | 90.8% | -127% (inactive) | 127% | -0.291 (inactive) | -4.7e-05 (inactive) | 0.00473 (inactive) | 2.08% (inactive) | 15% (inactive) |
| Cc1cc(C)c(NC(=O)C2CSCCS2)c(C)c1 (stereo not drawn) | 484 | 4.7% (inactive) | 23.2% (inactive) | 96% | -55.7% (inactive) | 111% | -0.392 (inactive) | -6.2e-05 (inactive) | 0.00428 (inactive) | -3.4% (inactive) | -35.7% (inactive) |
| NC(=O)CCS(=O)(=O)CCN1CCCCC1 | 361 | 5.7% (inactive) | 2.7% (inactive) | 89.8% | -14.9% (inactive) | 116% | -0.435 (inactive) | 4.4e-05 (inactive) | 0.0056 (inactive) | 19.5% (inactive) | 23.8% (inactive) |
| CCOC(=O)C1=C(C)NC(C)=C(C(=O)OCC)C1c1cc(N)ccc1OC(F)F | 181 | -11% (inactive) | 22.6% (inactive) | 83.8% | -12.2% (inactive) | 96.5% | -0.445 (inactive) | 4.3e-05 (inactive) | 0.00592 (inactive) | 8.52% (inactive) | 28.4% (inactive) |
| CC(O)c1c(OCc2ccccc2)ncnc1OCc1ccccc1 (stereo not drawn) | 426 | 0.5% (inactive) | -7.1% (inactive) | 65.7% | -36.1% (inactive) | 115% | -0.44 (inactive) | -0.000123 (inactive) | 0.00502 (inactive) | 10.6% (inactive) | 20.8% (inactive) |
| O=c1oc2ccccc2cc1NCc1ccccc1O | 644 | 2.1% (inactive) | -25% (inactive) | 115% | -19.5% (inactive) | 106% | -0.594 (inactive) | -1.9e-05 (inactive) | 0.00653 (inactive) | -15.8% (inactive) | -21.8% (inactive) |
| CCOC(=O)CC(=O)Nc1c(C)cc(C)cc1C | 270 | 7.5% (inactive) | 12.8% (inactive) | 87.4% | 6.5% (inactive) | 105% | -0.416 (inactive) | 6.4e-05 (inactive) | 0.00527 (inactive) | -9.54% (inactive) | 2.4% (inactive) |
